Measurements: ChEMBL document CHEMBL1961873, “Compounds: GSK PKIS; Assays: Nanosyn kinase panel” (2012)

Tests used:
[1] = target: Serine/threonine-protein kinase MRCK alpha (Homo sapiens) (UniProt Q5VT25); conditions: at 0.1 µM
[2] = target: Serine/threonine-protein kinase MRCK alpha (Homo sapiens) (UniProt Q5VT25); conditions: at 1 µM
[3] = target: Serine/threonine-protein kinase MRCK beta (Homo sapiens) (UniProt Q9Y5S2); conditions: at 0.1 µM
[4] = target: Serine/threonine-protein kinase MRCK beta (Homo sapiens) (UniProt Q9Y5S2); conditions: at 1 µM
[5] = target: Ribosomal protein S6 kinase alpha-5 (Homo sapiens) (UniProt O75582); conditions: at 0.1 µM
[6] = target: Ribosomal protein S6 kinase alpha-5 (Homo sapiens) (UniProt O75582); conditions: at 1 µM
[7] = target: Ribosomal protein S6 kinase alpha-4 (Homo sapiens) (UniProt O75676); conditions: at 0.1 µM
[8] = target: Ribosomal protein S6 kinase alpha-4 (Homo sapiens) (UniProt O75676); conditions: at 1 µM
[9] = target: Ribosomal protein S6 kinase beta-1 (Homo sapiens) (UniProt P23443); conditions: at 0.1 µM
[10] = target: Ribosomal protein S6 kinase beta-1 (Homo sapiens) (UniProt P23443); conditions: at 1 µM

Sequence of Ribosomal protein S6 kinase alpha-5 (Homo sapiens) (O75582 whole entry, looked up): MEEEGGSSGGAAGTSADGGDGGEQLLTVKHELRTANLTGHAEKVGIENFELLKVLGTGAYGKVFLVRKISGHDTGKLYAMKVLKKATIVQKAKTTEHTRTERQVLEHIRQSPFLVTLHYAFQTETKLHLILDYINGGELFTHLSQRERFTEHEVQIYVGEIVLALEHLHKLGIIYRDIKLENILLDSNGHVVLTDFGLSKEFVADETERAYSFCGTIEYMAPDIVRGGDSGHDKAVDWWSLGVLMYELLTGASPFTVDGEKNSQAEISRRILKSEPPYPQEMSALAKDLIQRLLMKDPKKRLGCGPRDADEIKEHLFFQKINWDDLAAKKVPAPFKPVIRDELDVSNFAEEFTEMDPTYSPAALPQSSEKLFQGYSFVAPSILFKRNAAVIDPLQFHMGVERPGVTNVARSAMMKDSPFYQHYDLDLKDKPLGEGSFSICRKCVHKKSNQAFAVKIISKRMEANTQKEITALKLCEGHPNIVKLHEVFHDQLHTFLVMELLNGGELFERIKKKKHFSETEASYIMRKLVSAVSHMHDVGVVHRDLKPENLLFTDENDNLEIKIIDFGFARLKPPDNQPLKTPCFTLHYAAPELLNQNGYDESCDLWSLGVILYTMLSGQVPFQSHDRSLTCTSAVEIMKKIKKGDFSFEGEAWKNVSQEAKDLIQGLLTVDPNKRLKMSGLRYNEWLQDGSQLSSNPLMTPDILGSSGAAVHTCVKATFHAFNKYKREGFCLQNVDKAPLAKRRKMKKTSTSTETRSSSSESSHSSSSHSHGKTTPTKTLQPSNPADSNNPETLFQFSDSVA
Sequence of Ribosomal protein S6 kinase alpha-4 (Homo sapiens) (O75676 whole entry, looked up): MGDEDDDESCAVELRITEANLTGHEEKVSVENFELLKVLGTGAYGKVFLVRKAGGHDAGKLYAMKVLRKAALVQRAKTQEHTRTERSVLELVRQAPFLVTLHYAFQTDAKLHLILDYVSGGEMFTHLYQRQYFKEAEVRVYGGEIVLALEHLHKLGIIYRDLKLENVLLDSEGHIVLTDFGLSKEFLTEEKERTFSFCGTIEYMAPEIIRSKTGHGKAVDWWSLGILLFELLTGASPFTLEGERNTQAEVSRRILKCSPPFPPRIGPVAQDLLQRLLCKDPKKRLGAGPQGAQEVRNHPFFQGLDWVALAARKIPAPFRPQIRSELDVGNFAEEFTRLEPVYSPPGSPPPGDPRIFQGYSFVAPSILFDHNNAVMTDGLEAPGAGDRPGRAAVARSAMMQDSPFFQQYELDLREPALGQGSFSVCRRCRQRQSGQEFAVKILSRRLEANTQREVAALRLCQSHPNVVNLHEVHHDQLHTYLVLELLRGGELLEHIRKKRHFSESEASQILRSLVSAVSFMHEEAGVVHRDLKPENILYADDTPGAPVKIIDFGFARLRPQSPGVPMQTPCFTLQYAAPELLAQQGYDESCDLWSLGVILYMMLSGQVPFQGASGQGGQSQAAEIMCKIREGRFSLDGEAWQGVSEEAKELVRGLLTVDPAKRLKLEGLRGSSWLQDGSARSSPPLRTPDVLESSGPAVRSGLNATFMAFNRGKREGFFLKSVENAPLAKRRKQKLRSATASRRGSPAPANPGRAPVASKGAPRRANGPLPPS
Sequence of Serine/threonine-protein kinase MRCK beta (Homo sapiens) (Q9Y5S2 whole entry): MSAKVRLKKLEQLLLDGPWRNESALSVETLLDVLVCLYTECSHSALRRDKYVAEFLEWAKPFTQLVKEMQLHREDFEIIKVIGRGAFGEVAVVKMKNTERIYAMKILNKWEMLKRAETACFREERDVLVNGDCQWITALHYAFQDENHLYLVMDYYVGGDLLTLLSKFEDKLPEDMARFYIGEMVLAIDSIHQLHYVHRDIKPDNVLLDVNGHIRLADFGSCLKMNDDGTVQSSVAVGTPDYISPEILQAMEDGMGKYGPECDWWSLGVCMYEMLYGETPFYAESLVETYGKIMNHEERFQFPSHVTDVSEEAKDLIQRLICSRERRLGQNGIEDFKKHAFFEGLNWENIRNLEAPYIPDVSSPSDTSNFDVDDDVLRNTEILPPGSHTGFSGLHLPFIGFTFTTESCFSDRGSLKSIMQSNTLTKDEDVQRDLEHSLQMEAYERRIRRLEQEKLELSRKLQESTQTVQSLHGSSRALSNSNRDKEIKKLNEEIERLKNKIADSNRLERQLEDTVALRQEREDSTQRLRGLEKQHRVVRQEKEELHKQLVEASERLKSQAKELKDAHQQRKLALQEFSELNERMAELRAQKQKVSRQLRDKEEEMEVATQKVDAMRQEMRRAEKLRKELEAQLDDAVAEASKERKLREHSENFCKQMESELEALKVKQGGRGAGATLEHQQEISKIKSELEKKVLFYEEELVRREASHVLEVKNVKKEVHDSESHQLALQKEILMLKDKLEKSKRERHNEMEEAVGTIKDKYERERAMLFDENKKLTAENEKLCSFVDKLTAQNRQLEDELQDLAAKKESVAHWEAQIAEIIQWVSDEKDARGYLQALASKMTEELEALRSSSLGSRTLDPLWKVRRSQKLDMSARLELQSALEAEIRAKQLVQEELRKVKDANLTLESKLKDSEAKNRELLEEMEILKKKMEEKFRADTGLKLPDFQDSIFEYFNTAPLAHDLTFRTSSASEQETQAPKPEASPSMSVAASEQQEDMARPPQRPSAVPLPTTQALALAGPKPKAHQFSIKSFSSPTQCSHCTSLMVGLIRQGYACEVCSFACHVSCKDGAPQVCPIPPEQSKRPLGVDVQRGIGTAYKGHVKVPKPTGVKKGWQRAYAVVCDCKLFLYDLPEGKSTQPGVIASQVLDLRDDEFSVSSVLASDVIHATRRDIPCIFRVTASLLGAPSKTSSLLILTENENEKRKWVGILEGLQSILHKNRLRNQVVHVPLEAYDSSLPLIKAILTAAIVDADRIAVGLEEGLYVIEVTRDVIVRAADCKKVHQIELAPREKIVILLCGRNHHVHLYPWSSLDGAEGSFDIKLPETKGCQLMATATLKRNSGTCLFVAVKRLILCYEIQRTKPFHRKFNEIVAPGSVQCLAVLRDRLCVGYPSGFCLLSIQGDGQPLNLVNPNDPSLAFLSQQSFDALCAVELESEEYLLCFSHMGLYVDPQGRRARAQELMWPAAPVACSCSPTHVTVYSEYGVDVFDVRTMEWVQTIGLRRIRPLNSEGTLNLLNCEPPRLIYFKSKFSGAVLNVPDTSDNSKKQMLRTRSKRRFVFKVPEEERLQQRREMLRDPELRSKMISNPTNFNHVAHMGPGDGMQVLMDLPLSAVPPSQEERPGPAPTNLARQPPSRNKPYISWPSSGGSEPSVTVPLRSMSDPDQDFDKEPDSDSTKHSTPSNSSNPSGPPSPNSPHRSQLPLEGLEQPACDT
Sequence of Serine/threonine-protein kinase MRCK alpha (Homo sapiens) (Q5VT25 whole entry): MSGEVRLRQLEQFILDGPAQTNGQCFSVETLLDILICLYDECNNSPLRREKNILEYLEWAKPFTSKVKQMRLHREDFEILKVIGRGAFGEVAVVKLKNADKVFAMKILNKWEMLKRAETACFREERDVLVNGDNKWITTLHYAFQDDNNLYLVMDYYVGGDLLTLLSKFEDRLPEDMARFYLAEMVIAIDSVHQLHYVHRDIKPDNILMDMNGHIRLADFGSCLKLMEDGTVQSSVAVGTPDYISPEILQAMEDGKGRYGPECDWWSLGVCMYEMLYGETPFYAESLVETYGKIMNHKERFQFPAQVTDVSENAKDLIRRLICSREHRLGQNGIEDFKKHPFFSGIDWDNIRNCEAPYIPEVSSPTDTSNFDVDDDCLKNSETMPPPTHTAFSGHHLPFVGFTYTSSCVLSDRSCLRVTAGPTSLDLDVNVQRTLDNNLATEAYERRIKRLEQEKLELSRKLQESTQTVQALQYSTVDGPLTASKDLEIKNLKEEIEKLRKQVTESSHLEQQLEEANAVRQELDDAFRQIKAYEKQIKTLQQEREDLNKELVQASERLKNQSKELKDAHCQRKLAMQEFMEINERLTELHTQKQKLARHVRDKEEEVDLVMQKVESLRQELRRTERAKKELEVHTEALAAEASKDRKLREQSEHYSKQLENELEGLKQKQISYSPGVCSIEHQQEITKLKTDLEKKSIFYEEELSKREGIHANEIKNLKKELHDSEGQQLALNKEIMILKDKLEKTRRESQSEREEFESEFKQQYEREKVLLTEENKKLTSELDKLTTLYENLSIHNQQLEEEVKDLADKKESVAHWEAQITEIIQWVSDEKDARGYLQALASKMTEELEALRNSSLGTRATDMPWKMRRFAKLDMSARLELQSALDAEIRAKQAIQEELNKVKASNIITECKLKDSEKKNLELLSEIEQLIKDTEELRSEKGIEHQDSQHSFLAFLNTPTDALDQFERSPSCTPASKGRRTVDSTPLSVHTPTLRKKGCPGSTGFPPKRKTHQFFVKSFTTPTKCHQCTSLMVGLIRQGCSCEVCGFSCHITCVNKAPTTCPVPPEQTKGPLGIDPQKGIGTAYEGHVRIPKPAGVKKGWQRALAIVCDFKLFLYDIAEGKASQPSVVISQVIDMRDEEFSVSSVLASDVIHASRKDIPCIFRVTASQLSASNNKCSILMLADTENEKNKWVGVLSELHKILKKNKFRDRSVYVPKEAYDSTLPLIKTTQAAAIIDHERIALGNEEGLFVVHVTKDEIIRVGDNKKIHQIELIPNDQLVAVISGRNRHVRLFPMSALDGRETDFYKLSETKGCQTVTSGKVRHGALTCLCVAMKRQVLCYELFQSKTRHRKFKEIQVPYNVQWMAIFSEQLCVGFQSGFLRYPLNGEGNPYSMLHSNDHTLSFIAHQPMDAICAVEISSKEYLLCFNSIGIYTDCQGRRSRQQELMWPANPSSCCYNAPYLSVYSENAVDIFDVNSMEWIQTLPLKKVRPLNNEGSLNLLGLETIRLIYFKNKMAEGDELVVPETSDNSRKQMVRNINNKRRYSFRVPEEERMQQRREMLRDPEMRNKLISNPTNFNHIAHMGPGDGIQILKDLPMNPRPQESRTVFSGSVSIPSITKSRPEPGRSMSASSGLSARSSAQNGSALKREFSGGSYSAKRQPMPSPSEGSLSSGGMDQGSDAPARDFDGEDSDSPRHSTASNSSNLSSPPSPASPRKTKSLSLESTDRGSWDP

Row | SMILES | inhibition [1] | inhibition [2] | inhibition [3] | inhibition [4] | inhibition [5] | inhibition [6] | inhibition [7] | inhibition [8] | inhibition [9] | inhibition [10]
1 | COc1ccc2cc(-c3c(-c4ccncc4)nc(-c4ccc(S(C)(=O)=O)cc4C)n3C)ccc2c1 | 0.29% | 1.6% | 2.15% | 1.98% | 3.82% | 5.44% | 7.21% | 9.9% | 1.75% | 3.34%
2 | C/C(Nc1ccc(S(N)(=O)=O)cc1)=C1/C(=O)Nc2ccccc21 | -0.23% | 0.16% | 0.47% | 3.4% | 0% | 8.47% | 1.38% | 17.7% | -1.96% | 2.17%
3 | O=C1NC(=O)C(c2cccc(Cl)c2)=C1Nc1ccc(Cl)c(C(=O)O)c1 | 1.43% | 4.38% | 0.15% | -0.05% | 3.03% | 2.1% | 2.51% | 2.85% | 0.51% | 1.96%
4 | CCC(=O)Nc1ccc(C)c(-c2ccc(C(=O)NCC3CC3)cc2)c1 | 0% | 1.8% | -0.7% | 0.23% | 0.17% | -0.98% | 1.96% | 2.63% | 0.91% | 1.77%
5 | O=C(NCC1CC1)c1ccc(-c2cccc(C(=O)NC3CC3)c2)cc1 | 0.69% | -1.55% | 1.52% | 1.09% | 2.45% | 2.84% | 0.7% | 3.88% | 1.49% | 1.03%
6 | CCN(CC)Cc1ccc(Nc2nccc(-c3cnn4ncccc34)n2)cc1 | 2.38% | 4.32% | 0.71% | 4.53% | 0.66% | 2.51% | 2.43% | 7.32% | 1.81% | 7.85%
7 | NC(=O)c1cc(-c2ccc(F)cc2)cc(-c2ccncc2)c1N | -1.04% | -1.25% | -1.54% | -2.26% | 2.2% | 1.39% | 2.03% | 2.52% | 1.5% | 2.24%
8 | NS(=O)(=O)c1ccc(Nc2cc(-c3ccc(O)c(F)c3)n[nH]2)cc1 | -0.79% | 0.17% | 0.18% | 0.15% | -1.17% | 8.77% | -0.21% | 8.93% | -2.09% | 4.29%
9 | Cc1ccc(C(=O)NC2CCC2)cc1-c1ccc(C(=O)NCC2CC2)cc1 | 0.19% | 0.56% | 0.73% | 0.97% | 2.7% | 2.99% | 1.75% | 3.11% | 1.12% | 0.01%
10 | NS(=O)(=O)c1ccc(N/N=C2\C(=O)Nc3ccc(C(=O)NCCCn4ccnc4)cc32)cc1 | 0.3% | 7.89% | 0.34% | 5.24% | 9.46% | 11.1% | 3.85% | 13.7% | 1.91% | 8.54%
11 | Clc1ccc(CNc2nccc(-c3cnn4ncccc34)n2)cc1 | 0% | 2.46% | -1.16% | 0.3% | 6.95% | 7.87% | 1.14% | 1.71% | 1.82% | 2.04%
12 | Fc1ccc(-c2ncn(C3CCNCC3)c2-c2ccnc(Oc3ccc4c(c3)OCO4)n2)cc1 | -2.57% | 9.23% | 0.96% | 2.94% | -2.64% | -3.44% | 3.63% | 4.53% | 2.58% | 5.14%
13 | Fc1ccc(-c2ncn(C3CCNCC3)c2-c2ccnc(Oc3ccc(F)c(F)c3)n2)cc1 | -3.08% | -2.58% | -0.68% | -0.35% | 0.54% | -0.7% | 3.37% | 4.69% | 0.73% | 0.63%
14 | CCc1ccc(Oc2nccc(-c3c(-c4ccc(F)cc4)ncn3C3CCNCC3)n2)cc1 | 10% | 12% | 0.41% | 4.65% | 2.63% | 4.23% | 3.19% | 5.69% | 1.57% | 5.93%
15 | NS(=O)(=O)c1ccc(N/N=C2\C(=O)Nc3ccc(-c4cnco4)cc32)cc1 | 0.37% | 8.38% | 0.26% | 6.65% | -1.59% | -0.36% | 0.74% | 3.26% | 0.79% | 6.58%
16 | CN(C)CCOc1ccc(-c2cc(-c3ccc4c(c3)CCC4=NO)c(-c3ccncc3)o2)cc1 | -0.43% | -0.33% | -0.99% | -2.76% | -1.98% | -2.88% | 0.1% | -2.21% | -1.83% | -2.77%
17 | NC(=O)c1ccc(Oc2nccc(-c3c(-c4ccc(F)cc4)ncn3C3CCNCC3)n2)cc1 | 5.74% | 5.95% | 1.2% | 2.3% | -2.57% | -1.95% | 3.42% | 5.79% | 3.21% | 5.34%

Row | SMILES | inhibition [1] | inhibition [2] | inhibition [3] | inhibition [4] | inhibition [5] | inhibition [6] | inhibition [7] | inhibition [8] | inhibition [9] | inhibition [10]
18 | C#Cc1cccc(Nc2ncnc3ccc(OCCCCNCCS(C)(=O)=O)cc23)c1 | -0.05% | 7.35% | 0.55% | 1.44% | 2.74% | 1.8% | 3.12% | 3.4% | 2.59% | 3.29%
19 | CCS(=O)(=O)c1ccc(OC)c(Nc2ncc(-c3cccc(-c4ccccc4F)c3)o2)c1 | -0.09% | -0.52% | 0.66% | 1.36% | 0.09% | 1.42% | 0.74% | 1.94% | 0.15% | 1.18%
20 | O=C1Nc2ccccc2/C1=C/Nc1ccc(-n2cncn2)cc1 | 0.72% | 3.59% | 0.37% | 1.08% | 5.48% | 8.54% | 3.95% | 13.4% | 2.05% | 9.06%
21 | N#Cc1ccc(Oc2nccc(-c3c(-c4ccc(F)cc4)ncn3C3CCNCC3)n2)cc1 | -6.56% | -3.04% | -1.06% | 0.02% | 1.54% | -0.96% | 3.03% | 1.76% | 1.84% | 2.31%
22 | c1ccc(-c2n[nH]cc2-c2ccnc(-c3ccc(OCCN4CCOCC4)cc3)c2)nc1 | 6.85% | -2.76% | 7.67% | 5.68% | 3.06% | 1.22% | 3.23% | 3.34% | 2.04% | 1.17%
23 | COc1cc(Nc2ncc3c(C)nc(-c4cccc(Oc5ccccc5)c4)n3n2)cc(OC)c1OC | 0.02% | -0.11% | 0.97% | 1.86% | 8.17% | 7.74% | 0.96% | 2.98% | 1.98% | 3.01%
24 | COc1cc(Nc2ncc(-c3ccccc3)o2)cc(OC)c1OC | 2.53% | 3.73% | 0.08% | 0.86% | 0.23% | 0.82% | -1.71% | 0.02% | -0.45% | 3.55%
25 | COc1ccc(C2=C(N3CCc4ccccc43)C(=O)NC2=O)cc1 | -0.56% | -0.21% | 1.1% | 0.12% | 4.26% | 3.53% | 2.26% | 3.24% | 1.91% | 3.41%
26 | O=C(Nc1ccc(Oc2ccc3[nH]c(NC(=O)c4ccccc4)nc3c2)cc1)Nc1cc(C(F)(F)F)ccc1F | -0.69% | 1% | -0.31% | -0.22% | 4.16% | 5.67% | 2.16% | 3.01% | 5.73% | 36.4%
27 | Cc1nnc(-c2ccc(C)c(-c3ccc(C(=O)NCc4ccc(Cl)cc4)cc3)c2)o1 | 0.16% | 1.24% | 0.69% | -0.22% | 1.45% | 1.55% | 3.07% | 3.61% | 1.21% | 2.04%
28 | Fc1ccc(-c2nc3n(c2-c2ccncc2)CCS3)cc1 | 0.18% | 2.85% | 1.28% | 3.22% | 2.74% | 3.92% | 1.65% | 5.1% | 2.08% | 2.54%
29 | Fc1ccc(-c2ncn(CCCN3CCOCC3)c2-c2ccncc2)cc1 | 1.19% | 1.33% | 0.96% | 2.08% | 0.01% | -0.79% | 0.3% | 0.33% | 0.29% | -0.43%
30 | O=C1Nc2ccc(I)cc2C1=Cc1cc(Br)c(O)c(Br)c1 | 6.44% | 3.97% | -0.53% | 1.27% | 1.69% | 1.77% | 2.87% | 4.68% | 2.06% | 4.52%
31 | c1ccc(Oc2ccc(Nc3ncc(-c4ccccc4)o3)cc2)cc1 | -0.31% | 1.06% | 0.44% | 3.62% | 0.98% | 3.6% | 1.31% | 3.78% | 0.11% | -0.31%
32 | O=C(Nc1n[nH]c2nc(-c3ccco3)ccc12)C1CC1 | -0.04% | -0.15% | 0.63% | 3.54% | 6.97% | 8.4% | 1.68% | 3.29% | 1.44% | 2.43%
33 | COc1cc(C)c(N(C)C(=O)CN(C)C)cc1Nc1nc(Nc2cccc(F)c2C(N)=O)c2cc[nH]c2n1 | 0.58% | 0.78% | 1.08% | 1.21% | 1.09% | 0.49% | 1.07% | 2.79% | 2.18% | 1.42%
34 | COc1cc2ncn(-c3cc(OCc4cccs4)c(C(N)=O)s3)c2cc1OC | 2.82% | 7.52% | 1.67% | 1.38% | 2.22% | 5.4% | 4.25% | 8% | 1.35% | 3.91%
